The subject of one assay is T1, GRK3.
T1 construct: gene ADRBK2
Particulars: concentration: 1 μM, replicates: in singlicate; n = 1.

Another assay concerns GRK4. The conditions noted are these: concentration: 1 μM, replicates: in singlicate; n = 1.
In another assay the test system is GRK7. Particulars: concentration: 1 μM, replicates: in singlicate; n = 1.
Another assay relates to GSK3A. Particulars: concentration: 1 μM, replicates: in singlicate; n = 1.
The next assay relates to GSK3B. The conditions noted are these: n = 1.
A further assay concerns T2, HASPIN.
T2 construct: gene GSG2
The conditions noted are these: concentration: 1 μM, replicates: in singlicate; n = 1.

The next assay deals with HCK. The conditions noted are these: concentration: 1 μM, replicates: in singlicate; n = 1.
Another assay concerns HIPK1. The conditions noted are these: concentration: 1 μM, replicates: in singlicate; n = 1.
The test system of another assay is HIPK2. Particulars: concentration: 1 μM, replicates: in singlicate; n = 1.
The next assay deals with HIPK3. Particulars: concentration: 1 μM, replicates: in singlicate; n = 1.
A further assay concerns HIPK4. Particulars: concentration: 1 μM, replicates: in singlicate; n = 1.
For a further assay, the system named is HPK1. The conditions noted are these: concentration: 1 μM, replicates: in singlicate; n = 1.
Another assay concerns HUNK. The conditions noted are these: concentration: 1 μM, replicates: in singlicate; n = 1.
In another assay the test system is ICK. Particulars: concentration: 1 μM, replicates: in singlicate; n = 1.
A further assay concerns IGF1R. The conditions noted are these: concentration: 1 μM, replicates: in singlicate; n = 1.
A further assay concerns T3, IKK-alpha.
T3 construct: gene CHUK
Particulars: concentration: 1 μM, replicates: in singlicate; n = 1.

The next assay relates to T4, IKK-beta.
T4 construct: gene IKBKB
The conditions noted are these: concentration: 1 μM, replicates: in singlicate; n = 1.

The next assay has as its system T5, IKK-epsilon.
T5 construct: gene IKBKE
Particulars: concentration: 1 μM, replicates: in singlicate; n = 1.

The test system of the next assay is INSRR. Particulars: concentration: 1 μM, replicates: in singlicate; n = 1.
The next assay concerns INSR. Particulars: concentration: 1 μM, replicates: in singlicate; n = 1.
The mark [1] stands for this setting: concentration: 1 μM, replicates: in singlicate.

Where two headings read alike, the source gives them in different places.
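Further: KINOMEscan kinase panel screen.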

In the case of `CNc1nc(-c2ccc3c(N)n[nH]c3c2)cc(N2C[C@@H](C(=O)Nc3ccccc3)CC[C@H]2C)n1` [GSK2298859], the “%Inh” value came out at 0% with GRK3; 0% with GRK4; 0% in the assay with GRK7; 26% in the assay with GSK3A; 0% with GSK3B (setting [1]); 13% with HASPIN. Further, the “%Inh” value is given as 0% with HCK; 0% in the assay on HIPK1; 0% in the assay with HIPK2; 1% with HIPK3; 0% in the assay on HIPK4; 18% with HPK1. Further, the “%Inh” value in the assay with HUNK amounted to 0%; in the assay on ICK, 0%; in the assay on IGF1R it was 11%; with IKK-alpha, 0%; with IKK-beta, 0%; in the assay with IKK-epsilon, 24%. The “%Inh” value in the assay with INSRR and with INSR was 0% throughout.

As for `Cc1ccc(NC(=O)Nc2ccccc2F)cc1-c1ccc(C(=O)Nc2ccncc2)cc1` [GSK1398477], the “%Inh” value in the assay on GRK3 was determined as 0%; with GRK4, 30%; in the assay on GRK7 it was 0%; in the assay on GSK3A, 25%; with GSK3B (setting [1]) it was 3%; with HASPIN, 0%. Also, the “%Inh” value stood at 0% in the assay with HCK; 0% in the assay on HIPK1; 0% with HIPK2; 10% in the assay with HIPK3; 0% in the assay on HIPK4; 44% with HPK1. For the same compound, the “%Inh” value is listed as 31% with HUNK; 18% with ICK; 0% with IGF1R; 0% in the assay on IKK-alpha; 6% with IKK-beta; 19% with IKK-epsilon. The “%Inh” value with INSRR came to 11%; in the assay on INSR it was 16%.

Regarding `Nc1nccc(-c2c(-c3ccc(F)cc3)ncn2C2CCN(Cc3ccccc3)CC2)n1` [SB-219980], the “%Inh” value in the assay on GRK3 amounted to 6%; in the assay on GRK4, 0%; in the assay with GRK7, 6%; in the assay with GSK3A, 16%; in the assay on GSK3B (setting [1]) it was 11%; in the assay with HASPIN, 0%. Moreover, the “%Inh” value in the assay on HCK is 9%; in the assay on HIPK1 it was 0%; with HIPK2, 0%; in the assay with HIPK3, 0%; in the assay on HIPK4 it was 0%; with HPK1, 11%. The “%Inh” value was 37% with HUNK; 1% in the assay with ICK; 0% in the assay with IGF1R; 0% with IKK-alpha; 0% with IKK-beta; 5% in the assay with IKK-epsilon. Besides, the “%Inh” value with INSRR was determined as 1%; with INSR it was 0%.

Take `COC(=O)C(Cc1ccccc1)NC(=O)NC1CCN(c2ccnc(Nc3ccc(F)cc3)n2)C1` (stereo not shown) [GSK1379714]: the “%Inh” value turned out to be 58% with GRK3; 1% in the assay with GRK4; 0% in the assay with GRK7; 13% in the assay with GSK3A; 6% with GSK3B (setting [1]); 24% in the assay on HASPIN. Moreover, the “%Inh” value with HCK amounted to 4%; in the assay with HIPK1, 0%; with HIPK2, 0%; in the assay on HIPK3, 0%; in the assay with HIPK4, 0%; in the assay with HPK1, 51%. Besides, the “%Inh” value is 0% in the assay on HUNK; 0% in the assay with ICK; 8% in the assay on IGF1R; 0% in the assay on IKK-alpha; 0% in the assay with IKK-beta; 34% with IKK-epsilon. The results for the “%Inh” value in the assay with INSRR and in the assay on INSR were 0% and 1%, respectively.

Take `Fc1ccc(-c2nc[nH]c2-c2ccncc2)cc1` [SB-217360]: the “%Inh” value with GRK3 was found to be 11%; in the assay on GRK4, 19%; with GRK7, 0%; in the assay on GSK3A, 0%; in the assay with GSK3B (setting [1]) it was 13%; in the assay with HASPIN, 57%. Moreover, the “%Inh” value in the assay with HCK amounted to 20%; in the assay on HIPK1, 34%; in the assay with HIPK2, 10%; in the assay on HIPK3, 7%; in the assay with HIPK4, 0%; in the assay with HPK1, 0%. The “%Inh” value amounted to 55% in the assay with HUNK; 0% with ICK; 3% with IGF1R; 9% in the assay on IKK-alpha; 0% in the assay on IKK-beta; 0% in the assay with IKK-epsilon. For the same compound, the “%Inh” value in the assay on INSRR is 0%; with INSR, 24%.

Regarding `CS(=O)(=O)Cc1ccc(Nc2nccc(-c3c(-c4cccc(NC(=O)C5CCCCC5)c4)nn4ncccc34)n2)cc1` [GSK350559], the “%Inh” value is recorded as 0% with GRK3; 0% with GRK4; 5% in the assay with GRK7; 0% in the assay with GSK3A; 20% with GSK3B (setting [1]); 17% with HASPIN. The “%Inh” value in the assay on HCK is recorded as 1%; with HIPK1, 5%; with HIPK2 it was 14%; in the assay with HIPK3, 23%; in the assay on HIPK4, 0%; with HPK1, 14%. For the same compound, the “%Inh” value is recorded as 7% with HUNK; 14% in the assay with ICK; 68% with IGF1R; 0% in the assay on IKK-alpha; 12% in the assay with IKK-beta; 32% in the assay on IKK-epsilon. Moreover, the “%Inh” value with INSRR is given as 20%; in the assay on INSR, 42%.

With `COc1ccc(CSc2nnc(-c3ccc4c(c3)CCO4)o2)cc1`, the “%Inh” value came to 3% in the assay with GRK3; 1% in the assay with GRK4; 0% in the assay with GRK7; 75% in the assay on GSK3A; 0% in the assay on GSK3B (1 µM); 42% with HASPIN. Besides, the “%Inh” value is 0% with HCK; 9% in the assay with HIPK1; 0% in the assay on HIPK2; 0% in the assay on HIPK3; 0% with HIPK4; 0% with HPK1. Also, the “%Inh” value in the assay on HUNK, with ICK, with IGF1R, in the assay with IKK-alpha, in the assay with IKK-beta and with IKK-epsilon was 0% in each case. The “%Inh” value in the assay on INSRR and in the assay on INSR was 0% each time.

`Cc1ccccc1Cn1ccn2c(=O)cc(N3CCOCC3)nc12` [GSK2269905]: the “%Inh” value is 26% in the assay on GRK3; 0% with GRK4; 0% with GRK7; 2% in the assay with GSK3A; 15% in the assay with GSK3B (setting [1]); 0% in the assay on HASPIN. Moreover, the “%Inh” value is 0% in the assay with HCK; 0% in the assay with HIPK1; 0% in the assay on HIPK2; 9% in the assay on HIPK3; 0% in the assay with HIPK4; 32% in the assay on HPK1. Besides, the “%Inh” value in the assay on HUNK is recorded as 7%; in the assay with ICK it was 0%; in the assay on IGF1R it was 2%; in the assay on IKK-alpha it was 0%; in the assay on IKK-beta it was 12%; in the assay on IKK-epsilon, 0%. Further, the “%Inh” value amounted to 0% with INSRR and 17% with INSR.

For the compound `COc1ccc(Nc2nccc(N3CCC(NC(=O)c4cc5ccccc5s4)C3)n2)cc1` (stereo not shown) [GSK1379738], the “%Inh” value stood at 0% in the assay with GRK3; 0% in the assay on GRK4; 0% in the assay on GRK7; 11% in the assay with GSK3A; 14% in the assay with GSK3B (setting [1]); 24% with HASPIN. Besides, the “%Inh” value in the assay on HCK was determined as 0%; in the assay with HIPK1, 0%; in the assay with HIPK2, 0%; in the assay on HIPK3, 7%; in the assay with HIPK4 it was 0%; in the assay with HPK1, 48%. The “%Inh” value turned out to be 0% in the assay with HUNK; 10% in the assay on ICK; 0% in the assay on IGF1R; 21% in the assay on IKK-alpha; 25% with IKK-beta; 28% in the assay on IKK-epsilon. Moreover, the “%Inh” value is given as 0% with INSRR and 5% with INSR.

As to `COc1ccc(CSc2nnc(-c3ccc4ncsc4c3)o2)cc1C(F)(F)F`, the “%Inh” value in the assay with GRK3 came to 1%; with GRK4 it was 18%; in the assay on GRK7, 0%; with GSK3A, 98.4%; with GSK3B (1 µM) it was 89%; in the assay with HASPIN, 45%. Further, the “%Inh” value in the assay on HCK is 0%; in the assay with HIPK1 it was 38%; with HIPK2, 0%; in the assay on HIPK3, 0%; with HIPK4, 0%; with HPK1, 0%. Besides, the “%Inh” value came to 1% in the assay on HUNK; 0% in the assay on ICK; 0% in the assay on IGF1R; 0% in the assay with IKK-alpha; 0% in the assay on IKK-beta; 0% with IKK-epsilon. The entries for the “%Inh” value with INSRR and with INSR were 1% and 0%, respectively.

Turning to `CC(=O)c1cccc(NC(=O)NC2CCN(c3ccnc(Nc4ccc(F)cc4)n3)C2)c1` (stereo not shown) [GSK1379710], the “%Inh” value is 49% in the assay with GRK3; 0% in the assay on GRK4; 0% in the assay with GRK7; 32% in the assay on GSK3A; 4% in the assay on GSK3B (setting [1]); 26% with HASPIN. In addition, the “%Inh” value in the assay on HCK was 2%; in the assay with HIPK1, 0%; in the assay on HIPK2 it was 0%; in the assay with HIPK3 it was 7%; in the assay with HIPK4, 0%; in the assay with HPK1, 50%. In addition, the “%Inh” value in the assay with HUNK stood at 0%; with ICK it was 5%; in the assay on IGF1R, 0%; in the assay on IKK-alpha, 4%; with IKK-beta it was 1%; with IKK-epsilon, 33%. The “%Inh” value is on record as 0% in the assay with INSRR and 12% with INSR.
